# PubChem BioAssay AID1159580 (chemical genetic matrix, 2015)
# Hit rate of the full screen: of about 5,500 compounds, about 2,000 (36%) were called active. Another 18% or so got no clear call; they are omitted. The list shows a part of the results. Unmarked numbers belong to inactive results. Cut-off read from the data, not from the text of the source: active = normalized growth mostly below about 0.91 (no sharp cut-off); inconclusive = no clear call, values can overlap the other calls; inactive = mostly above about 0.92.
# Assay: chemical genetic growth profiling, strain panel (AID 1159580);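 note: tested at 20 µM; growth read once vehicle control cultures reached saturation at 30 °C; 1 = growth at the plate median or of vehicle wells; lower values mean less growth of the strain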
# Details: S. cerevisiae deletion strains, growth OD
structure (smiles),measurement,setting,value
C=CCc1c(CCC)nc(-c2ccccn2)[nH]c1=O,normalized growth,"locus YAR019C, strain CDC15, hits give low values",0.931
same,normalized growth,"locus YBL105C, strain PKC1, hits give low values",0.945
same,normalized growth,"locus YBR135W, strain CKS1, hits give low values",0.95
same,normalized growth,"locus YBR136W, strain MEC1, hits give low values",0.933
same,normalized growth,"locus YBR160W, strain CDC28, hits give low values",0.947
same,normalized growth,"locus YDL017W, strain CDC7, hits give low values",0.931
same,normalized growth,"locus YDL028C, strain MPS1, hits give low values",0.931
same,normalized growth,"locus YDL101C, strain DUN1, hits give low values",0.945
same,normalized growth,"locus YDL108W, strain KIN28, hits give low values",0.937
same,normalized growth,"locus YDL132W, strain cdc53, hits give low values",0.936
same,normalized growth,"locus YDL214C, strain PRR2, hits give low values",0.893
same,normalized growth,"locus YDR052C, strain DBF4, hits give low values",0.955
same,normalized growth,"locus YDR054C, strain cdc34, hits give low values",0.916
same,normalized growth,"locus YDR226W, strain ADK1, hits give low values",0.94
same,normalized growth,"locus YDR477W, strain SNF1, hits give low values",0.891
same,normalized growth,"locus YER123W, strain YCK3, hits give low values",0.772
same,normalized growth,"locus YER133W, strain GLC7, hits give low values",0.912
same,normalized growth,"locus YFL009W, strain cdc4, hits give low values",0.928
same,normalized growth,"locus YFL029C, strain CAK1, hits give low values",0.92
same,normalized growth,"locus YFR003C, strain YPI1, hits give low values",0.952
same,normalized growth,"locus YFR019W, strain FAB1, hits give low values",0.939
same,normalized growth,"locus YFR028C, strain CDC14, hits give low values",0.945
same,normalized growth,"locus YGR040W, strain KSS1, hits give low values",0.893
same,normalized growth,"locus YGR052W, strain FMP48, hits give low values",0.904
same,normalized growth,"locus YGR092W, strain DBF2, hits give low values",0.752
same,normalized growth,"locus YHR030C, strain SLT2, hits give low values",0.875
same,normalized growth,"locus YHR079C, strain IRE1, hits give low values",0.701
same,normalized growth,"locus YHR082C, strain KSP1, hits give low values",0.883
same,normalized growth,"locus YHR205W, strain SCH9, hits give low values",0.983
same,normalized growth,"locus YIL147C, strain SLN1, hits give low values",0.931
same,normalized growth,"locus YJL095W, strain BCK1, hits give low values",0.784
same,normalized growth,"locus YJL128C, strain PBS2, hits give low values",0.96
same,normalized growth,"locus YJL157C, strain FAR1, hits give low values",0.867
same,normalized growth,"locus YJR016C, strain ILV3, hits give low values",0.94
same,normalized growth,"locus YJR066W, strain TOR1 (second series), hits give low values",0.767
same,normalized growth,"locus YJR066W, strain TOR1, hits give low values",0.748
same,normalized growth,"locus YKL048C, strain ELM1, hits give low values",0.966
same,normalized growth,"locus YKL067W, strain YNK1, hits give low values",0.902
same,normalized growth,"locus YKL101W, strain HSL1, hits give low values",0.896
same,normalized growth,"locus YKL193C, strain SDS22, hits give low values",0.936
same,normalized growth,"locus YKL203C, strain TOR2, hits give low values",0.926
same,normalized growth,"locus YLR113W, strain HOG1, hits give low values",0.733 (active)
same,normalized growth,"locus YLR133W, strain CKI1, hits give low values",0.886
same,normalized growth,"locus YLR403W, strain SFP1, hits give low values",0.892
same,normalized growth,"locus YML070W, strain DAK1, hits give low values",0.884
same,normalized growth,"locus YMR001C, strain CDC5, hits give low values",0.937
same,normalized growth,"locus YMR205C, strain PFK2 (second series), hits give low values",0.901
same,normalized growth,"locus YMR277W, strain FCP1, hits give low values",0.944
same,normalized growth,"locus YNL006W, strain LST8, hits give low values",0.943
same,normalized growth,"locus YNL020C, strain ARK1, hits give low values",0.877
same,normalized growth,"locus YNL161W, strain CBK1, hits give low values",0.945
same,normalized growth,"locus YNL183C, strain NPR1, hits give low values",0.825
same,normalized growth,"locus YNL207W, strain RIO2, hits give low values",0.924
same,normalized growth,"locus YNL222W, strain SSU72, hits give low values",0.945
same,normalized growth,"locus YNL307C, strain MCK1 (second series), hits give low values",0.84
same,normalized growth,"locus YOL078W, strain AVO1, hits give low values",0.933
same,normalized growth,"locus YOL136C, strain PFK27, hits give low values",0.883
same,normalized growth,"locus YOR061W, strain CKA2, hits give low values",0.877
same,normalized growth,"locus YOR119C, strain RIO1, hits give low values",0.905
same,normalized growth,"locus YOR231W, strain MKK1, hits give low values",0.73
same,normalized growth,"locus YOR329C, strain SCD5, hits give low values",0.941
same,normalized growth,"locus YPL031C, strain PHO85, hits give low values",0.891
same,normalized growth,"locus YPL153C, strain RAD53, hits give low values",0.864
same,normalized growth,"locus YPL204W, strain HRR25, hits give low values",0.856
same,normalized growth,"locus YPL209C, strain IPL1, hits give low values",0.94
same,normalized growth,"locus YPL256C, strain CLN2, hits give low values",0.823 (active)
same,normalized growth,"locus YPR025C, strain CCL1, hits give low values",0.945
same,normalized growth,"locus YPR106W, strain ISR1, hits give low values",0.944
same,normalized growth,"locus YPR111W, strain DBF20, hits give low values",0.954
same,normalized growth,"strain NNK1, hits give low values",0.945
same,normalized growth,"strain TSCII, hits give low values",0.929
